These results are taken from PubChem BioAssay (NCI).

What all share (experiment): NCI-60 one-dose screen, 48 h (100 = growth as untreated, 0 = no growth, -100 = all killed)
For assay [1], the system named is K-562 leukemia. As to conditions: 10 µM unless noted.
The subject of assay [2] is MALME-3M melanoma. As to conditions: 10 µM unless noted.
Assay [3] relates to RXF 393 renal. To be noted: 10 µM unless noted.
For assay [4], the system named is SF-295 CNS. To be noted: 10 µM unless noted.
Assay [5] relates to UACC-257 melanoma. To be noted: 10 µM unless noted.
Assay [6] deals with HCT-15 colon. To be noted: 10 µM.
Assay [7] concerns UACC-62 melanoma. To be noted: 10 µM unless noted.
Assay [8] has as its system LOX IMVI melanoma. As to conditions: 10 µM unless noted.
For assay [9], the system named is SK-MEL-2 melanoma. To be noted: 10 µM unless noted.
Assay [10] relates to TK-10 renal. As to conditions: 10 µM unless noted.
Assay [11] relates to ACHN renal. To be noted: 10 µM unless noted.
The subject of assay [12] is A498 renal. As to conditions: 10 µM unless noted.
Assay [13] has as its system MOLT-4 leukemia. To be noted: 10 µM.
Assay [14] deals with OVCAR-8 ovarian. To be noted: 10 µM unless noted.
In assay [15] the test system is OVCAR-4 ovarian. To be noted: 10 µM unless noted.
Assay [16] has as its system NCI/ADR-RES ovarian. As to conditions: 10 µM unless noted.
For assay [17], the system named is T-47D breast. To be noted: 10 µM unless noted.
Assay [18] deals with BT-549 breast. As to conditions: 10 µM.
Assay [19] has as its system HCC-2998 colon. As to conditions: 10 µM unless noted.
Assay [20] deals with HL-60(TB) leukemia. To be noted: 10 µM unless noted.

About 83,000 compounds went through this panel and 20% of them were active in at least one assay; those are over-represented in the sample as a whole.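 Values shown are percent growth following 48 h exposure of cells in 96-well plates to a single concentration of compound; below 10 was considered active.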 Unmarked numbers belong to inactive results. Active and inactive are the calls of the source.

Consider `CNc1ccc(C(=O)CC(O)CCC(C)C2OC(=O)CC(O)CC(=O)CC(O)CC(O)CC(O)CC(O)CC3(O)CC(O)C(C(=O)OC)C(CC(O[C@@H]4O[C@H](C)[C@@H](O)[C@H](N)[C@@H]4O)/C=C/C=C/C=C/C=C/C=C/C=C/C=C/C2C)O3)cc1` (some centres not stated), for which the growth in assay [1] is 34.5%; in [2], -78.6% (active); in [3], -20% (active); in assay [4], 20.2%; in [5], -79.7% (active); in assay [6] it was 41.8%. The growth in assay [7] was 3.05% (active); in [8], -8.67% (active); in [9] it was -8.57% (active); in assay [10], -47.6% (active); in assay [11], -79.5% (active); in assay [12], -54.2% (active). In addition, the growth is -13.8% (active) in [13]; -22.3% (active) in assay [14]; -10.5% (active) in [15]; -35.9% (active) in assay [16]; -2.05% (active) in assay [17]; -16.8% (active) in [18]. In addition, the growth in [19] was -43.9% (active).
As for `C/C(=C\C(=O)O[C@H]1[C@@H]2[C@H](C)CC[C@H]2[C@]2(C)O[C@@]1(C1CCCCC1)C[C@H]2OC(=O)CO)c1ccccc1`, the growth was 23.2% in assay [1]; 64.4% in assay [2]; -10.1% (active) in assay [3]; 50.5% in assay [4]; 44.2% in assay [5]; 18.7% in [6]. Further, the growth in [7] is 63.2%; in assay [9] it was 55.8%; in [10], 70.5%; in assay [11] it was -16.5% (active); in assay [12], -83% (active); in assay [20], -27.8% (active). The growth in [14] was 19%; in assay [15], 38.5%; in assay [16], 7.73% (active); in assay [18], -6.37% (active); in assay [19] it was 25.9%.
Regarding `Nc1cccc(CC(=O)Nc2ccc(S(=O)(=O)F)cc2)c1`, the growth was 144% in assay [1]; 90% in assay [2]; 87.3% in assay [3]; 101% in assay [4]; 103% in assay [5]; 101% in assay [6]. Moreover, the growth is 90.5% in assay [7]; 98% in assay [8]; 125% in [9]; 107% in [10]; 112% in assay [11]; 117% in [13]. The growth was 91.2% in assay [14], 92.5% in assay [17], 97% in assay [18] and 43.9% in assay [19].
As for `NC(=O)SCC(=O)Nc1ccc([As](=O)(O)O)cc1`, the growth in assay [1] was 75.5%; in assay [2], 122%; in [3] it was 95.7%; in assay [4], 111%; in assay [5], 74.1%; in assay [6], 81.5%. Also, the growth in assay [7] was 97.3%; in assay [8] it was 68.8%; in assay [9] it was 73.3%; in [10] it was 105%; in assay [11] it was 100%; in [12], 113%. For the same molecule, the growth is 56.9% in assay [20]; 86.1% in assay [13]; 83.4% in [14]; 99.8% in [15]; 86.4% in assay [16]; 112% in assay [17]. Also, the growth in [18] was 92%; in assay [19], 82%.
For the molecule `CN1C(=O)NC(=O)C(N=Nc2ccc(Cl)cc2)C1=O` (configuration not stated), the growth in [1] is 54.7%; in assay [2], 134%; in assay [3] it was 107%; in assay [5], 105%; in assay [6] it was 88%; in assay [7], 49.9%. Further, the growth in assay [8] is 102%; in [9], 117%; in assay [10], 101%; in [11] it was 87.9%; in [12], 60.9%; in [20], 90.7%. For the same molecule, the growth was 96% in assay [13]; 104% in assay [14]; 83.5% in assay [16]; 101% in [17]; 80.3% in [18]; 90.6% in assay [19].
For the molecule `O=C(CI)Nc1ccc(Br)cc1`, the growth was -41.1% (active) in [1]; -65% (active) in assay [2]; 26.5% in [3]; 98.2% in [4]; 92.9% in [5]; 1.13% (active) in assay [6]. Besides, the growth in assay [7] was 79.2%; in [8], -78.6% (active); in [9] it was 76.4%; in assay [10], -81.4% (active); in [11], -79.8% (active); in assay [12] it was 142%. Also, the growth in assay [20] is 69.6%; in assay [13], -28.4% (active); in assay [14] it was 11.9%; in [15], 27.4%; in assay [16], 100%; in [17], 26.7%. The growth in assay [19] is 102%.
With `CC(C)[C@]12O[C@H]1[C@@H]1O[C@]13[C@]1(O[C@H]1C[C@H]1C4=C(CC[C@@]13C)C(=O)OC4)[C@@H]2OC(=O)OC(C)(C)C`, the growth in [2] is -35.6% (active); in assay [3], -52.2% (active); in assay [4], -28.7% (active); in [5], -7.48% (active); in [6] it was 8.8% (active); in assay [7], -51.4% (active). Further, the growth in [9] was -55.3% (active); in [10], 5.21% (active); in assay [11], 9.88% (active); in assay [12], -36.6% (active); in assay [20] it was -15.7% (active); in assay [13], -3.98% (active). The growth in assay [14] is 16.8%; in [15], 29.3%; in assay [16], -2.52% (active); in assay [17], 23.8%; in assay [18] it was -12.2% (active); in [19], -38% (active).
As for `COC(=O)C(=[N+]=[N-])C(=O)OC`, the growth in assay [1] is 95.5%; in [2] it was 110%; in assay [3] it was 102%; in [4], 101%; in assay [5], 96.4%; in assay [6], 105%. The growth was 95.3% in [7]; 103% in assay [8]; 91.2% in assay [9]; 92.5% in [10]; 94% in [11]; 100% in assay [12]. Besides, the growth in assay [20] was 100%; in assay [13], 105%; in assay [14] it was 101%; in [15] it was 97.1%; in assay [16], 108%; in assay [17], 109%. Besides, the growth in assay [18] was 103%; in assay [19] it was 108%.
